Data reported in PubChem BioAssay (NCATS).
Results filed as inconclusive are left out. Activity calls are given as the source filed them. The call rests on the fitted dose curve; in most records, active means well fitted inhibition curve with a large enough effect; inconclusive means small, poorly fitted or top-dose-only effect; inactive means flat fitted curve, though single readings scatter.

How the values were obtained:
Assay in all cases: qHTS profiling for inhibitors of Plasmodium falciparum proliferation (AID 504749); further: nearly all actives have a fitted effect of over 60% in size
Details in all cases: P. falciparum in erythrocytes, SYBR Green DNA, 72 h; series mostly up to 28.7 µM
[1] = test system: CP250
How it was run: (§1)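 SYBR Green fluorescence of parasite DNA, read after lysis and overnight dark incubation, measured growth over 72 h in erythrocyte culture at 0.3% parasitemia and 2.5% hematocrit. Data normalised to DMSO and 0.29 uM artemisinin, with plate-drift correction.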

[2] = test system: CP252
How it was run: as §1

[3] = test system: CP256
How it was run: as §1

[4] = test system: CP260
How it was run: as §1

[5] = test system: CP262
How it was run: as §1

[6] = test system: CP265
How it was run: as §1

[7] = test system: CP266
How it was run: as §1

[8] = test system: CP268
How it was run: as §1

[9] = test system: CP269
How it was run: as §1

[10] = test system: CP286
How it was run: as §1

[11] = test system: CP291
How it was run: as §1

[12] = test system: CP297
How it was run: as §1

[13] = test system: CP305
How it was run: as §1

[14] = test system: CP315
How it was run: as §1

[15] = test system: CP325
How it was run: as §1

[16] = test system: CP329
How it was run: as §1

[17] = test system: CP335
How it was run: as §1

[18] = test system: DFO2036
How it was run: as §1

[19] = test system: DIV14
How it was run: as §1

[20] = test system: DIV17
How it was run: as §1

Measured: Potency

CCCOC(=O)c1ccc(N)cc1
inactive: all assays above

NCC1CCC(C(=O)Oc2ccc(CCC(=O)O)cc2)CC1 (configuration not stated)
inactive: all assays above

FC(F)(F)C(Cl)Br (configuration not stated)
not listed: [20]
inactive: all other assays above

COC(=O)c1ccccc1C(=O)c1ccc(OCCN2CCCCC2)cc1
not listed: [19] | [20]
inactive: all other assays above

Cc1cccc(C(=O)O)c1O
not listed: [19] | [20]
inactive: all other assays above

CC(=O)Nc1ccc(OCCOCCOc2ccc(NC(C)=O)cc2)cc1
not listed: [20]
inactive: all other assays above

CC(N)CCCC(C)(C)O (configuration not stated)
inactive: all assays above

CCc1nnc(NS(=O)(=O)c2ccc(N)cc2)s1
inactive: all assays above

O=C(O)CNC(=O)c1ccccc1I
inactive: all assays above

Cc1c(C(=O)NCCO)[n+](=O)c2ccccc2n1[O-]
inactive: all assays above

O=C(CN1CCNCC1)NC1CCCCC1
inactive: all assays above

O=C(NCCCN1CCOCC1)c1ccc(Cl)cc1
inactive: all assays above

CC(=O)Oc1cccc(O)c1
inactive: all assays above

CCCCCC(N)=O
inactive: all assays above

CC(CSC(=O)c1ccccc1)C(=O)N1C[C@@H](Sc2ccccc2)C[C@H]1C(=O)O (some centres not stated)
inactive: all assays above

CCN(CC)CC1CCCCN1CC(=O)N1c2ccccc2C(=O)Nc2cccnc21 (configuration not stated)
inactive: all assays above

CC(=O)NS(=O)(=O)c1ccc(N)cc1
inactive: all assays above

CC(=O)NCc1c(I)c(NC(C)=O)c(I)c(C(=O)O)c1I
inactive: all assays above

OCc1ccc(Cl)cc1Cl
inactive: all assays above

Nc1ncnc2c1ncn2[C@@H]1O[C@H](COP(=O)(O)O)[C@@H](O)[C@H]1O
inactive: all assays above

O=C(O)Cc1ccc(CCNS(=O)(=O)c2ccc(Cl)cc2)cc1
inactive: all assays above

COc1cc(O)cc(O)c1
not listed: [20]
inactive: all other assays above

CNCc1ccccc1
inactive: all assays above

O=C1CC[C@@H](C(=O)O)N1
not listed: [20]
inactive: all other assays above

NS(=O)(=O)c1cc2c(cc1C(F)(F)F)NCNS2(=O)=O
inactive: all assays above

Cc1cc(=O)[nH]c(=S)[nH]1
inactive: all assays above

O[C@@H]1CO[C@H]2[C@@H]1OC[C@@H]2O
inactive: all assays above

Cc1cc(NC(=O)C2=C(O)c3ccccc3S(=O)(=O)N2C)no1
not listed: [20]
inactive: all other assays above

CCCCOC(=O)c1ccc(N)cc1
inactive: all assays above

O=C1c2ccccc2S(=O)(=O)N1CCCCN1CCN(c2ncccn2)CC1
not listed: [20]
inactive: all other assays above

O=C(O)c1cc(=O)c2ccccc2o1
not listed: [20]
inactive: all other assays above

C[N+](C)(C)CC[N+]1(C)Cc2c(Cl)c(Cl)c(Cl)c(Cl)c2C1
inactive: all assays above

COC(=O)c1cccnc1
inactive: all assays above

CCCCCCCCCCCCCCCCCCO
not listed: [19] | [20]
inactive: all other assays above

CC(C)CCOC(=O)c1ccc(N(C)C)cc1
inactive: all assays above

Cc1ccc(S(=O)(=O)NC(=O)NC2CCCCC2)cc1
inactive: all assays above

Cc1c(I)c(=O)n(-c2ccccc2)n1C
inactive: all assays above

CC(=O)Nc1ccc(C(=O)O)cc1
inactive: all assays above

CN1CCN(C(=O)C2CCCCC2)CC1
inactive: all assays above

O=c1[nH]c2cc(C(F)(F)F)c(N3CCOCC3)cc2n(CP(=O)(O)O)c1=O
inactive: all assays above

C[C@@H]1CCC[C@H](C)N1
inactive: all assays above

CCCC(O)C(CC)CO (configuration not stated)
inactive: all assays above

CCCCCCCC(=O)OCC(O)CO (configuration not stated)
inactive: all assays above

Cc1ccccc1N=Nc1ccc(N=Nc2c(O)ccc3ccccc23)c(C)c1
inactive: all assays above

NNC(=O)CP(=O)(c1ccccc1)c1ccccc1
inactive: all assays above

O=c1[nH]c(=O)c2ccccc2o1
inactive: all assays above

O=C(CCBr)N1CCN(C(=O)CCBr)CC1
inactive: all assays above

CC(=O)Nc1cccc(O)c1
inactive: all assays above

O=C(O)COC(=O)Cc1ccccc1Nc1c(Cl)cccc1Cl
inactive: all assays above

O=C(O)c1ccccc1OP(=O)(O)O
inactive: all assays above

CCc1cccc(CC)c1NC(=O)CN(CC(=O)O)CC(=O)O
inactive: all assays above

CC(C(=O)O)c1ccc2c(c1)Cc1cccnc1O2 (configuration not stated)
inactive: all assays above

CC1CC(OC(=O)c2ccccc2O)CC(C)(C)C1 (configuration not stated)
inactive: all assays above

CC(C)=CCC/C(C)=C/CO
inactive: all assays above

OCC(O)CS (configuration not stated)
inactive: all assays above

CCCCC1(COC(=O)CCC(=O)O)C(=O)N(c2ccccc2)N(c2ccccc2)C1=O
inactive: all assays above

CC(=O)Nc1ccccc1
inactive: all assays above

CCN(CC)S(=O)(=O)c1ccc(C(=O)O)cc1
inactive: all assays above

CC(C)(C)C(=O)OCOC(=O)[C@@H]1N2C(=O)[C@@H](NC(=O)[C@H](N)c3ccccc3)[C@H]2SC1(C)C
inactive: all assays above
